“And” between values parts separate entries of the source, which are not always exact repeats. Identical values can stand only once. The source made the active and inactive calls. The calls were made as follows: active = hit-call score of the fitted dose curve at least 0.9, where 1 is the maximum; inactive = score below 0.9.
What was measured:
[1] = target: Paired box protein Pax-6 (Homo sapiens) (UniProt P26367); assay: ATG_Pax6_CIS: Attagene CIS-FACTORIAL HepG2 Assay for human Paired Box 6 (PAX6) (AID 2282956); settings: HepG2 CIS-FACTORIAL PAX6 reporter transcription, RNA readout; actives raise or lower the signal
Method in brief: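 Values derive from bidirectional curve fitting of reporter mRNA signal relative to DMSO. HepG2 cells bearing transfected cis-regulated MRTUs were exposed for 24 h; transcripts were read by RT-PCR and capillary electrophoresis.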

[2] = ATG_PXRE_CIS: Attagene CIS-FACTORIAL HepG2 Assay for human Pregnane X Receptor Element (PXRE) (AID 2282957); settings: HepG2 Attagene CIS-FACTORIAL PXRE reporter, mRNA; actives raise or lower the signal
Method in brief: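 Reporter transcripts under endogenous PXR-responsive cis-regulation quantified from total RNA of transfected HepG2 cells 24 h post-dosing, via RT-PCR with fluorescent primer extension and capillary electrophoresis. Gain or loss of signal fitted against DMSO baseline.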

[3] = ATG_PPRE_CIS: Attagene CIS-FACTORIAL HepG2 Assay for human Peroxisome Proliferator-activated Response Element (PPRE) (AID 2282958); settings: HepG2 PPRE cis-element reporter, Attagene transcription factor profiling; actives raise or lower the signal
Method in brief: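 Endogenous PPRE-driven transcription is measured in HepG2 cells carrying transfected multi-reporter constructs. Reporter transcripts are quantified by RT-PCR, HpaI digestion and capillary electrophoresis 24 h after dosing. DMSO baseline, bidirectional fit.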

[4] = ATG_RORE_CIS: Attagene CIS-FACTORIAL HepG2 Assay for human RAR-related Orphan Receptor Element (RORE) (AID 2282959); settings: HepG2 Attagene cis-factorial RORE reporter, mRNA; actives raise or lower the signal
Method in brief: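 RORE reporter transcripts reflecting endogenous factor activity were read after 24 h compound exposure of transfected HepG2 cells, using reverse transcription, PCR, fluorescent labelling and capillary electrophoresis sizing. Gain or loss fitted against DMSO.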

[5] = ATG_Sox_CIS: Attagene CIS-FACTORIAL HepG2 Assay for human SRY-box transcription factor (SOX) (AID 2282960); settings: HepG2 Attagene cis-factorial SOX reporter, mRNA; actives raise or lower the signal
Method in brief: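 Reporter transcripts, measured by RT-PCR and capillary electrophoresis of labelled fragments, report endogenous SOX transcription factor activity. Transiently transfected human HepG2 cells receive chemical for 24 h; changes in either direction are fitted relative to DMSO.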

[6] = target: Transcription factor Sp1 (Homo sapiens) (UniProt P08047); assay: ATG_Sp1_CIS: Attagene CIS-FACTORIAL HepG2 Assay for human Specificity Protein 1 (Sp1) (AID 2282961); settings: HepG2 Sp1 cis-reporter transcription, actives raise or lower the signal
Method in brief: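 Read-out is reporter transcript level, measured by RT-PCR and fluorescent capillary electrophoresis after 24 h chemical treatment. System: transiently transfected HepG2 cells reporting endogenous transcription factor activity; gain or loss fitted against DMSO baseline.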

[7] = ATG_SREBP_CIS: Attagene CIS-FACTORIAL HepG2 Assay for human Sterol Regulatory Element Binding (SREBP) (AID 2282962); settings: HepG2 Attagene cis-factorial SREBP reporter, mRNA; actives raise or lower the signal
Method in brief: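 Values derive from bidirectional curve fitting with DMSO as baseline. The underlying measurement is reporter mRNA from cis-element-regulated units in transiently transfected HepG2, quantified by RT-PCR and capillary electrophoresis after 24 h exposure.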

[8] = target: Signal transducer and activator of transcription 3 (Homo sapiens) (UniProt P40763); assay: ATG_STAT3_CIS: Attagene CIS-FACTORIAL HepG2 Assay for human Signal Transducer and Activator of Transcription 3 (STAT3) (AID 2282963); settings: HepG2, Attagene cis-factorial STAT3 reporter transcription; actives raise or lower the signal
Method in brief: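 Readout is reporter transcript quantified by RT-PCR and capillary electrophoresis, with 6-FAM primer extension and HpaI digestion. Total RNA is taken 24 h after dosing transiently transfected HepG2 carrying cis-regulated reporter units. Bidirectional fit against DMSO.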

[9] = ATG_TA_CIS: Attagene CIS-FACTORIAL HepG2 Assay for human TA Basal Promoter (AID 2282964); settings: HepG2 Attagene CIS-factorial TA basal promoter reporter; actives raise or lower the signal
Method in brief: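 HepG2 cells transiently transfected with multiplexed cis-promoter reporter units, dosed 24 h. Reporter mRNA measured by RT-PCR, 6-FAM labelling, HpaI digestion and capillary electrophoresis; bidirectional fit versus DMSO baseline, serving as background control.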

[10] = ATG_TCF_b_cat_CIS: Attagene CIS-FACTORIAL HepG2 Assay for human T-Cell-Factor with beta-catenin (TCF/b-cat) (AID 2282965); settings: HepG2 TCF/beta-catenin cis-reporter transcription, actives raise or lower the signal
Method in brief: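 Measured: reporter mRNA in HepG2 transiently transfected with cis-promoter reporter units, 24 h after chemical addition. Fitting was bidirectional, DMSO as negative control.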

Sequence of Transcription factor Sp1 (Homo sapiens) (P08047 whole entry, looked up): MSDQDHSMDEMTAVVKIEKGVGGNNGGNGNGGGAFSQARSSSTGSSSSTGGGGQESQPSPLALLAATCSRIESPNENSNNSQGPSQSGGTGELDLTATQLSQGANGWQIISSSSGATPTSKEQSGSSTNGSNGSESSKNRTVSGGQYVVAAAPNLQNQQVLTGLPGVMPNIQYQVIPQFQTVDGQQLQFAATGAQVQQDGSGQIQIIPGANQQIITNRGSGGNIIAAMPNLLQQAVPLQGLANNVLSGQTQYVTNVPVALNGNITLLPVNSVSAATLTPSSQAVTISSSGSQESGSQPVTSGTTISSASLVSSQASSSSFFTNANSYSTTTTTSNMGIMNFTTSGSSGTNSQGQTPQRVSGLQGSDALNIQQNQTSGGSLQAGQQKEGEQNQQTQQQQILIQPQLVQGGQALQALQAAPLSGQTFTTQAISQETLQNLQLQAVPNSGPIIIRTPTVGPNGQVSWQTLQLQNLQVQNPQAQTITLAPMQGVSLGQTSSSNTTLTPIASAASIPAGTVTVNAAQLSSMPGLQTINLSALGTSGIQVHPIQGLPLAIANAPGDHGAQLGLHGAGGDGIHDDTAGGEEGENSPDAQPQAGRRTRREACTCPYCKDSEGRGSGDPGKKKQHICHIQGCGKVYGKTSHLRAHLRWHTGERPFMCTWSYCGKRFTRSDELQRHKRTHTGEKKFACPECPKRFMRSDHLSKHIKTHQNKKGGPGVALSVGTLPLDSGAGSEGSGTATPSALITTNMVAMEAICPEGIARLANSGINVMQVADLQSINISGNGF
Sequence of Paired box protein Pax-6 (Homo sapiens) (P26367 whole entry, looked up): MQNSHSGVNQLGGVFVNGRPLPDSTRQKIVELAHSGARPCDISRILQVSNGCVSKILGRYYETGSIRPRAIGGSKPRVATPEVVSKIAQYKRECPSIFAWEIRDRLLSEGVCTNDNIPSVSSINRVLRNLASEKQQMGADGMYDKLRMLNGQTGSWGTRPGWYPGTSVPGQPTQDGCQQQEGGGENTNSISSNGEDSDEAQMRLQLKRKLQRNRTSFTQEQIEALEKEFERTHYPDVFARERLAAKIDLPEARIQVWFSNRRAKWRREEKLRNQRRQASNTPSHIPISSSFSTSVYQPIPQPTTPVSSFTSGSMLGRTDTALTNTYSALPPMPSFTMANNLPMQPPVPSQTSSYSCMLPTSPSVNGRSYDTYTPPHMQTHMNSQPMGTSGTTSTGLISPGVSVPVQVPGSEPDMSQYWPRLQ
Sequence of Signal transducer and activator of transcription 3 (Homo sapiens) (P40763 whole entry, looked up): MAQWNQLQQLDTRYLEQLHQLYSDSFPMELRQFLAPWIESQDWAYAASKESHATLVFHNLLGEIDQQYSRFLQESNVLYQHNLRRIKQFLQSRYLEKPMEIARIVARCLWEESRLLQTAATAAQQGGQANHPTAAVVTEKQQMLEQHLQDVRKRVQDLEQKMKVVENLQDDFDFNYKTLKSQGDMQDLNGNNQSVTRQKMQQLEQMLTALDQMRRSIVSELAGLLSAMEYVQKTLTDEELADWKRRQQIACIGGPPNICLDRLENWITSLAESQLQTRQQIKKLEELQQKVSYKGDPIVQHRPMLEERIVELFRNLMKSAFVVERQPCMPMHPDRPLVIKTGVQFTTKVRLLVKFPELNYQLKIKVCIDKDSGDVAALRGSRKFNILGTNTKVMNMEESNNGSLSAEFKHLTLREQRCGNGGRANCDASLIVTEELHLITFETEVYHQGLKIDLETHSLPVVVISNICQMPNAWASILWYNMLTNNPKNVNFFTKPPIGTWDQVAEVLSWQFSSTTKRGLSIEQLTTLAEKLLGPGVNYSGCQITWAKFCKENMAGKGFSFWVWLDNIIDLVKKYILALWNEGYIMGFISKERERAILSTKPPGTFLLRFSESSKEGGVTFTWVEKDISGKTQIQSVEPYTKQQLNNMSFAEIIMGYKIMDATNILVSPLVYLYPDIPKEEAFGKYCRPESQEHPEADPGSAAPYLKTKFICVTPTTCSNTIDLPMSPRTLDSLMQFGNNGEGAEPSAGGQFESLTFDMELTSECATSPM

NCc1cccc(C2CCN(C(=O)c3ccc(C#Cc4ccccc4F)o3)CC2)c1
AC50 [1]: 16.4 µM (active)
outcome [2]: inactive
AC50 [3]: 2.77 µM (active)
AC50 [4]: 6.79 µM (active)
outcome [5]: inactive
outcome [6]: inactive
AC50 [7]: 8 µM (active)
outcome [8]: inactive
AC50 [9]: 16.1 µM (active)

Cc1cn([C@H]2C[C@H](N=[N+]=[N-])[C@@H](CO)O2)c(=O)[nH]c1=O
outcome [1]: inactive
outcome [2]: inactive
outcome [3]: inactive
outcome [4]: inactive
outcome [5]: inactive
outcome [6]: inactive
outcome [7]: inactive
outcome [8]: inactive
outcome [9]: inactive
outcome [10]: inactive

CC[C@H](NC(=O)c1cc(F)ccc1NS(=O)(=O)c1cccc2cccnc12)c1ccccc1
outcome [1]: inactive
AC50 [2]: 0.0144 µM (active)
outcome [3]: inactive
outcome [4]: inactive
outcome [5]: inactive
outcome [6]: inactive
AC50 [7]: 27.1 µM (active)
outcome [8]: inactive
outcome [9]: inactive
outcome [10]: inactive

Cc1ccc2oc(CN(Cc3ccccc3)C(=O)Nc3c(F)cc(F)cc3F)c(-c3ccc(Cl)cc3)c2c1
outcome [1]: inactive
AC50 [2]: 0.63 µM (active)
outcome [4]: inactive
outcome [5]: inactive
outcome [6]: inactive
outcome [7]: inactive
outcome [8]: inactive
outcome [9]: inactive

CCCCCCCCCCCCO
outcome [1]: inactive
outcome [2]: inactive
outcome [3]: inactive
outcome [4]: inactive
outcome [5]: inactive
outcome [6]: inactive
outcome [7]: inactive
outcome [8]: inactive
outcome [9]: inactive
outcome [10]: inactive

O=C(O)c1ccccc1C(=O)OCc1ccccc1
outcome [1]: inactive
outcome [2]: inactive
outcome [3]: inactive
outcome [4]: inactive
outcome [5]: inactive
outcome [6]: inactive
outcome [7]: inactive
outcome [8]: inactive
outcome [9]: inactive
outcome [10]: inactive

O=C(O)Cn1c(=O)n(Cc2ccc(Br)cc2F)c(=O)c2ccc(Cl)cc21
outcome [1]: inactive
AC50 [2]: 8.54 µM (active)
outcome [4]: inactive
outcome [5]: inactive
outcome [6]: inactive
outcome [7]: inactive
outcome [8]: inactive
outcome [9]: inactive

CCCOC(=O)c1cc(O)c(O)c(O)c1
outcome [1]: inactive
outcome [2]: inactive
AC50 [3]: 21 µM (active)
outcome [4]: inactive
outcome [5]: inactive
outcome [6]: inactive
outcome [7]: inactive
outcome [8]: inactive
outcome [9]: inactive
outcome [10]: inactive

CC1=CC(=O)/C(=C(/C)O)C(=O)O1
outcome [1]: inactive
outcome [2]: inactive
outcome [3]: inactive
outcome [4]: inactive
outcome [5]: inactive
outcome [6]: inactive
outcome [7]: inactive
outcome [8]: inactive
outcome [9]: inactive
outcome [10]: inactive

CCN(Cc1cccnc1)C(=O)c1cccc(Cl)c1[C@]1(C)C(=O)N(Cc2ccc(OC)cc2OC)c2ccc(Cl)cc21
AC50 [1]: 3.83 µM (active)
AC50 [2]: 0.143 µM (active)
outcome [3]: inactive
AC50 [4]: 2.74 µM (active)
outcome [5]: inactive
outcome [6]: inactive
AC50 [7]: 3.23 µM (active)
outcome [8]: inactive
AC50 [9]: 4.5 µM (active)
AC50 [10]: 5.44 µM (active)

O=C(Nc1ccc(Cl)cc1)Nc1ccc(Cl)c(Cl)c1
outcome [1]: inactive
AC50 [2]: 2.12 µM (active)
outcome [3]: inactive
AC50 [4]: 4.17 µM (active)
outcome [5]: inactive
outcome [6]: inactive
outcome [7]: inactive
outcome [8]: inactive
outcome [9]: inactive
outcome [10]: inactive

Cc1occc1C(=O)Nc1ccc(C(=O)N2CCC(F)(F)/C(=C\C(=O)N3CCC(N4CCCCC4)CC3)c3ccccc32)cc1
AC50 [1]: 34.5 µM (active)
AC50 [2]: 8.38 µM (active)
AC50 [5]: 42.3 µM (active)
AC50 [6]: 56 µM (active)
outcome [7]: inactive
AC50 [8]: 62.6 µM (active)
outcome [9]: inactive
AC50 [10]: 26.5 µM (active)

CN1C(=O)CC[C@H]1c1cccnc1
outcome [1]: inactive
outcome [2]: inactive
outcome [4]: inactive
outcome [5]: inactive
outcome [6]: inactive
outcome [7]: inactive
outcome [8]: inactive
outcome [9]: inactive
outcome [10]: inactive

O=C1c2ccccc2C(=O)N1CCc1noc(-c2ccc(CN3CCCCCC3)s2)n1
outcome [1]: inactive
AC50 [2]: 2.09 µM (active)
outcome [4]: inactive
outcome [5]: inactive
outcome [6]: inactive
outcome [7]: inactive
outcome [8]: inactive
outcome [9]: inactive
outcome [10]: inactive

OC12N=C(c3ccccc3)SC1Cc1cc(Cl)ccc12 (configuration not stated)
outcome [1]: inactive
AC50 [2]: 4.27 µM (active)
AC50 [3]: 0.0507 µM (active)
outcome [4]: inactive
outcome [5]: inactive
outcome [6]: inactive
outcome [7]: inactive
outcome [8]: inactive
outcome [9]: inactive
outcome [10]: inactive

CCN(Cc1cccc(S(=O)(=O)O)c1)c1ccc(C(=C2C=CC(=[N+](CC)Cc3cccc(S(=O)(=O)O)c3)C=C2)c2ccccc2S(=O)(=O)[O-])cc1
outcome [1]: inactive
outcome [2]: inactive
outcome [3]: inactive
outcome [4]: inactive
outcome [5]: inactive
outcome [6]: inactive
outcome [7]: inactive
outcome [8]: inactive
outcome [9]: inactive
outcome [10]: inactive

C[C@]12CC[C@@H]3c4ccc(O)cc4CC[C@H]3[C@@H]1CCC2=O
outcome [1]: inactive
outcome [5]: inactive
outcome [6]: inactive
outcome [7]: inactive
outcome [8]: inactive
outcome [9]: inactive
outcome [10]: inactive

O=CCCCC=O
outcome [1]: inactive
outcome [2]: inactive
outcome [3]: inactive
outcome [4]: inactive
outcome [5]: inactive
outcome [6]: inactive
outcome [7]: inactive
outcome [8]: inactive
outcome [9]: inactive
AC50 [10]: 71.9 µM (active) and 100 µM (active)

O=c1ccc2ccccc2o1
outcome [1]: inactive
outcome [2]: inactive
outcome [4]: inactive
outcome [5]: inactive
outcome [6]: inactive
outcome [7]: inactive
outcome [8]: inactive
outcome [9]: inactive
outcome [10]: inactive
